The results in this text go back to PubChem BioAssay AID1906 (The Scripps Research Institute Molecular Screening Center, 2009).

Hit rate of the full screen: of about 300,000 compounds, about 1,500 (0.5%) were called active. This excerpt belongs to a sample that is enriched for actives. A number with no mark means an inactive call.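 The calls were made as follows: active = inhibition above the mean of all tested compounds plus 3 SD, set per screening campaign (cut at about 17% in these data); inactive = the rest.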

In this test the test system is cathepsin L1 (Fasciola hepatica). Briefly: Fasciola hepatica cathepsin L1 inhibitors, primary screen, counter-screen for PFM18AAP inhibitor project, biochemical, QFRET, fluorogenic peptide substrate (AID 1906).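 Also: 0% = plate median of test compound wells and 100% = 1 µM Z-Phe-Ala-diazomethylketone.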 The following applies: recombinant F. hepatica cathepsin L1, Z-Leu-Arg-MCA fluorescence; at 5.96 µM; hits give high values. In general terms: Counterscreens check selectivity or assay interference.
In general, inhibition refers to the drop in the measured response relative to a control, in per cent. For the compound `O=C(Cc1c(Cl)cccc1Cl)NC1CC1`, the inhibition was 4.27%.
Turning to `CC(Sc1nc2cc(Cl)ccc2s1)C(=O)Nc1ccc2c(c1)OCO2` (centres undefined), the inhibition is -3.27%.
Next, `COc1ccc(F)cc1S(=O)(=O)NCC(c1ccc2c(c1)OCO2)N1CCN(C)CC1` (centres undefined): 4.62%.
Take `O=C(Nc1cc2c3c(c1)CC(=O)N3CCC2)c1ccccc1F`: the inhibition is -1.43%.
As to `CCCNC(=O)C(=O)Nc1cc2c3c(c1)CCC(=O)N3CCC2`, the inhibition is 57.1% (active).
In the case of `COc1ccccc1CCNC(=O)CN1C(=O)NC2(CCCC2)C1=O`, the inhibition is -1.76%.
Next, `Cc1ccc(C2Nc3ccccc3C(=O)N2CCN2CCNC2=O)cc1` (centres undefined): 28.6% (active); `Cc1ccc(OCCNC(=O)CCNS(=O)(=O)c2ccc(Br)cc2)cc1`: 0.55%; `COc1cc(C2C(N3C(=O)c4ccccc4C3=O)C(=O)N2c2ccc(C)c(C)c2)cc(OC)c1OC` (centres undefined): 3.07%.
Next, `COC(=O)N(NC(=O)C(O)(C(C)C)C(C)C)c1ccccc1`: -0.72%; `Cc1cc(NC(=O)CCC(=O)N(c2ccccc2)C(C(=O)NC2CCCC2)c2ccncc2)no1` (centres undefined): -1.79%; `Cc1ccc(/C=C/C(=O)Nc2ccc([N+](=O)[O-])c(NC(=O)/C=C/c3ccc(C)o3)c2)o1`: 7.56%.
In the case of `CCn1cnc2scc(-c3ccc(C)c(C)c3)c2c1=O` it was 0.4%.
In the case of `COc1ccc(CCNC(=O)CN2C(=O)CCSc3ccccc32)c(OC)c1`, the inhibition was -0.1%.
As for `CC(C(=O)NCCc1ccc(S(N)(=O)=O)cc1)N1C(=O)CC(C)(C)Sc2ccccc21` (centres undefined), the inhibition is 3.12%.
`COc1ccc(Cl)cc1NC(=O)COC(=O)C(CC(C)C)N1C(=O)C2CC=CCC2C1=O` (centres undefined): the inhibition is 39.5% (active).
In the case of `NC(=O)COc1ccccc1C(=O)NC12CC3CC(CC(C3)C1)C2`, the inhibition was -1.07%.
In the case of `Cc1ccc(C(=O)COC(=O)CCN2C(=O)C3C4CCC(C4)C3C2=O)cc1C` (centres undefined) it was 8.56%.
Take `Cc1ccc(SCC(=O)Nc2nncs2)cc1`: the inhibition was -3.07%.
In the case of `COc1ccc(NC(=O)COC(=O)CNC(=O)C2CCCCC2)cc1` it was 32.3% (active); in that of `COC(=O)C(C)N(C#N)c1nc(C)nc(C)n1` (centres undefined), 1.79%.
Next, `COC(C/C=C/C(=O)[C@@H](C)OCc1ccccc1)OC`: -1.49%.
Regarding `Cc1ccc(S(=O)(=O)CC(=O)Nc2sc(C)c(C)c2C(N)=O)cc1`, the inhibition is 17.8% (active).
Turning to `CCN(CC(=O)Nc1ccc(NC(C)=O)cc1)C(=O)C1CC(=O)N(Cc2ccc(C)cc2)C1` (centres undefined), the inhibition was 6.92%.
Regarding `Oc1oc(-c2ccccc2Br)nc1/C=N/c1ccccn1`, the inhibition is 53.9% (active).
Turning to `Cc1cccc2sc(N(CCCN(C)C)C(=O)CCS(=O)(=O)c3ccccc3)nc12`, the inhibition is 28.5% (active).
As to `Nc1c(N(CCO)C(=O)C2CCCCC2)c(=O)[nH]c(=O)n1Cc1ccccc1`, the inhibition was 23.6% (active).
Next, `Cc1ccc(C(=O)N2CCN(C(=O)N3CCOCC3)CC2)cc1`: 1.67%; `COc1ccc(-n2nc(C(=O)NCC(=O)N3CCN(c4ccccc4OC)CC3)c3ccccc3c2=O)c(OC)c1`: 0.09%; `Cc1cccc(NC(=O)CSc2nnc(CCNC(=O)OC(C)(C)C)o2)c1C`: -2.25%.
On to `O=C(OCN1C(=O)c2ccccc2C1=O)/C(=C\c1ccco1)NC(=O)c1ccccc1`, for which the inhibition was 83.3% (active).
For `CCn1c(SCC(=O)NC2=NCCS2)nnc1C(C)NC(=O)c1ccccc1F` (centres undefined), the inhibition is -7.21%.
For the compound `CC(=O)N(C1=C(Cl)C(=O)c2ccccc2C1=O)c1ccc(C(=O)O)cc1`, the inhibition is 41.1% (active).
With `O=C(Cc1c(O)c2ccccc2[nH]c1=O)NCc1ccccc1`, the inhibition was 0.35%.
In the case of `O=C(Cc1ccccc1)Nc1cccc(NC(=O)c2ccccc2)c1` it was -2.42%.
Consider `COc1cc(OC)c(C2=NOC(C(=O)Nc3c(C)n(C)n(-c4ccccc4)c3=O)C2)cc1Cl` (centres undefined), for which the inhibition is 4.46%.
As for `Cc1cccc2nc(CNc3ccc(F)cc3)cn12`, the inhibition is -0.43%.
As to `CCOc1cc(C2/C(=C(/O)c3ccc(S(=O)(=O)N4CCCCC4)cc3)C(=O)C(=O)N2CCOC)ccc1O` (centres undefined), the inhibition was 2.14%.
Take `CC1=NNC(=O)C1CC(=O)N/N=C/c1ccncc1` (centres undefined): the inhibition is 2.89%.
Consider `Cc1c(C(=O)OC(C)C)sc(NC(=O)c2cccnc2)c1C#N`, for which the inhibition is 2.51%.
As to `COc1ccc(CCNC(=O)Cc2ccc(C)cc2)cc1OC`, the inhibition is 2.87%.
With `O=C(Nc1cccc2cccnc12)c1cccc(Cl)c1`, the inhibition is 5.74%.
Turning to `Cc1cc(C)cc(OCc2nnc(SCC(=O)Nc3ccccc3)o2)c1`, the inhibition was 2.58%.
In the case of `C/C(CCC(=O)OC[C@H]1O[C@H](C#Cc2ccccc2)C=C[C@@H]1Oc1ccc(C)cc1)=N\OC[C@@H](O)[C@H]1O[C@@H]2OC(C)(C)O[C@@H]2[C@H]1O` it was -0.48%; in that of `Cc1ncn(C23CC4CC(CC(O)(C4)C2)C3)n1`, 23.6% (active).
As for `Cc1ccccc1OCc1nnc(SCC(=O)N2c3ccccc3Sc3ccc(Cl)cc32)o1`, the inhibition is 1.54%.
In the case of `O=C(O)c1cccnc1NC1CCCC1` it was 1.66%; in that of `O=C(COc1ccc(S(=O)(=O)N2CCCCC2)cc1)NCc1ccccn1`, -1.94%.
In the case of `COc1cccc(NC(=O)CN(C)CC(=O)Nc2ccc3c(c2)CCC3)c1` it was 0.04%; in that of `CN(C)C(CNC(=O)c1cccc(C#N)c1)c1ccco1` (centres undefined), 22.2% (active).
On to `O=C(CSc1nc2ccccc2o1)N/N=C/c1ccccc1C(=O)O`, for which the inhibition is -1.26%.
As to `O=C(Nc1nnc(CCc2ccccc2)s1)C1CCCO1` (centres undefined), the inhibition is 18% (active).
As to `Cc1ccc(CNC(=O)Cn2cnc(S(=O)(=O)N3CCCCC3)c2)o1`, the inhibition was 17.4% (active).
`CCOc1cc(/C=C/c2nc3ccccc3c(=O)[nH]2)cc(Br)c1OC`: the inhibition is 4.32%.
Next, `CCOC(=O)C(C)n1nc(-c2ccccc2)c2ccccc2c1=O` (centres undefined): 3.78%.
In the case of `COCCCN(C(=S)Nc1c(C)cc(C)cc1C)C(C)c1ccncc1` (centres undefined), the inhibition is -2.52%.
In the case of `Cc1cc(CNC(=O)C2CCC(=O)N(CCc3ccc(Cl)cc3)C2)no1` (centres undefined) it was 1.95%; in that of `CCCCC(CC)CNCc1cccn1CCN1CCOCC1` (centres undefined), -3.94%.
In the case of `O=C(Nc1ccc(-c2nnc(-c3ccccc3)o2)cc1)C1CCCO1` (centres undefined), the inhibition was 0.12%.
With `O=C(CCl)Nc1cccc(CP(=O)(c2ccccc2)c2ccccc2)c1`, the inhibition was 72% (active).
In the case of `COc1ccc(NC(=O)CN(C)C(=O)CNC(=O)C2CCCCC2)cc1` it was -1.07%.
With `O=C(O)CC1(CC(=O)Nc2cccc(C(F)(F)F)c2)CCCC1`, the inhibition is -5.07%.
In the case of `Cn1cccc1/C=C1\SC(=S)N(NC(=O)c2ccc(Cl)cc2)C1=O`, the inhibition was 1.38%.
With `CS(=O)(=O)n1nc(-c2ccccc2)nc1NCc1ccco1`, the inhibition was 0.56%.
In the case of `CCc1c(C)nc(SCC(=O)NC2CCCC2)[nH]c1=O`, the inhibition was 0.66%.
Take `COc1cccc(N(C(=O)C2COc3ccccc3O2)C(C(=O)NC2CCCCC2)c2ccc(O)cc2)c1` (centres undefined): the inhibition is 4.68%.
Turning to `CC(=O)NN1C(=O)c2ccccc2NC1c1ccccc1` (centres undefined), the inhibition was 0.11%.
In the case of `CC(C)Cc1nnc(NC(=O)CCC(=O)Nc2ccc3cn[nH]c3c2)s1` it was -6.53%; in that of `COc1ccccc1C(=O)Nc1ccc(OCc2nnc3c4ccccc4c(C)nn23)cc1`, -0.1%; in that of `O=C(CSc1nc2ccccc2[nH]1)N/N=C/C=C\c1ccccc1[N+](=O)[O-]`, 4.39%.
In the case of `C/C(=N\NC(N)=S)c1ccncc1`, the inhibition is 3.21%.
For `C#CCOCCOCCOCCNc1nc(N2CCN(C(=O)[C@H](CCCCN)n3cc([C@@H](N)C(C)CC)nn3)CC2)nc(N2CCN(C(=O)[C@H](Cc3ccc(O)cc3)n3cc([C@@H](N)C(C)CC)nn3)CC2)n1` (some centres undefined), the inhibition is 5.02%.
With `O=c1c2ccccc2cnn1Cc1n[nH]c(=S)n1-c1ccccc1F`, the inhibition was -4.23%.
In the case of `Cc1ccc(Nc2c(F)c(F)c(F)c(F)c2C(=O)O)c(C)c1`, the inhibition was -4.87%.
As for `CCn1cc(C(=O)N2CCN(Cc3ccc4c(c3)OCO4)CC2)c2cc(OC)c(OC)cc2c1=O`, the inhibition is 7.48%.
Turning to `O=C1c2ccccc2-c2ncnc3c(N4CCOCC4)cc(N4CCOCC4)c1c23`, the inhibition is 3.65%.
In the case of `O=C(c1ccc(F)cc1)N1CCCC(C(=O)N2CCCCC2)C1` (centres undefined), the inhibition was -2.4%.
Regarding `CC(=O)c1cccc(NC(=O)C2CCCN(S(=O)(=O)c3cccc4nonc34)C2)c1` (centres undefined), the inhibition is 4.35%.
In the case of `CCn1ccnc1CN(C)Cc1nc(-c2ccc3c(c2)OCO3)no1`, the inhibition is -4.87%.
For the compound `CS(=O)(=O)c1ccc(Cl)c(NC(=O)COC(=O)c2ncc(Cl)c(Cl)c2Cl)c1`, the inhibition was -5.36%.
In the case of `NC(=O)c1ccsc1NC(=O)COC(=O)Cc1n[nH]c(=O)c2ccccc12`, the inhibition was 2.85%.
Next, `COc1ccc(CNC(=O)CCN2C(=O)c3ccccc3C2=O)cc1`: -1.89%; `O=C(Cc1ccccc1Cl)N1CCOCC1`: -0.12%.
In the case of `CC(C)C[C@H](NC(=O)[C@@H]1O[C@H]1C(=O)O)C(=O)NCCCCN=C(N)N` it was 112% (active); in that of `COC(=O)Nc1ccc(S(=O)(=O)Nc2cc(OC)nc(OC)n2)cc1`, 2.38%; in that of `CCc1ccccc1NC(=O)CSc1nnc([C@@H](NC(=O)OC(C)(C)C)C(C)CC)o1` (some centres undefined), 36.5% (active).
On to `O=C(Nc1nnc(SCc2c(Cl)cccc2Cl)s1)C1CCCO1` (centres undefined), for which the inhibition is 4.51%.
On to `[2H]C(CCOS(N)(=O)=O)c1ccccc1` (centres undefined), for which the inhibition is 1.8%.
In the case of `CCOC(=O)c1c(NC(=O)CCl)sc(C(=O)N(CC)CC)c1C` it was 41.2% (active).
As for `O=C(c1ccccc1)N1CCC(CC2CC(c3ccc(Cl)cc3)=NO2)(C(=O)NCC2CCCCC2)CC1` (centres undefined), the inhibition was -0.13%.
Regarding `O=C1c2cccnc2C(=O)N1Cc1cccs1`, the inhibition is 0.86%.
As for `Cc1cc(C)c(NC(=O)CN2CCOCCOCCOCCOCC2)c(C)c1`, the inhibition was 2.85%.
In the case of `CCOC(=O)c1cc2cc3ccccc3cc2oc1=O` it was 0.07%.
`C/C(=N\NC(N)=S)c1cccnc1`: the inhibition is 35.1% (active).
